# From PubChem BioAssay (NCATS)
# A number with no mark means an inactive call. Records with an inconclusive call do not appear. The source made the active and inactive calls. Calls come from the whole dose curve; as a rule, active = well fitted curve in the direction sought with a large enough effect; inconclusive = small, poorly fitted or top-dose-only effect, or another doubt; inactive = no such curve, though single readings can be large; an effect the other way counts as inactive or inconclusive.
# Experiments:
# [1] = system: Nanoluciferase (engineered Oplophorus gracilirostris luciferase); assay: Primary Nanoluciferase (NLuc) qHTS assay for identification of artifact compounds. (AID 1845222);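 note: series mostly up to about 54 µM; 0% = DMSO and -100% = no enzyme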
# How it was run: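 Compounds are pinned into diluted (1:55) conditioned medium of NLuc-expressing S16 cells and held 15 min at room temperature protected from light. Nano-Glo substrate follows, and luminescence is read 5 min later.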
# [2] = Primary redox qHTS assay for identification of artifact compounds. (AID 1845223);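 note: 0% = DMSO and 100% = reference compound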
# How it was run: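 Redox-cycling detection via DTT (250 uM final) oxidation coupled to Amplex Red (25 uM)/HRP (250 mU/mL) in HBSS. 15 min preincubation plus 30 min after DTT, room temperature. Ex/Em 525/598 nm; 4-parameter Hill fit against DMSO and 10 uM DA3003.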
compound,measurement,setting,value
Cc1cc(C(=O)CN2CCCC2)c(C)n1-c1ccc(F)cc1,outcome,[1],inactive
same,outcome,[2],inactive
CN(C(=O)Cc1ccccc1)C(CN1CCCC1)c1ccccc1 (stereo not drawn),outcome,[1],inactive
same,outcome,[2],inactive
Clc1ccc(N2C[C@H]3CC[C@@H](C2)N3)nn1,outcome,[1],inactive
same,outcome,[2],inactive
CC1=C2C[C@H]3[C@@H](CC=C4C[C@@H](O)CC[C@@]43C)[C@@H]2CC[C@]12O[C@@H]1C[C@H](C)CN[C@H]1[C@H]2C,outcome,[1],inactive
same,outcome,[2],inactive
CC(C)(C)c1cc(C(C)(C)C)c2c(c1)C(O)(C(F)(F)F)C(=O)O2 (stereo not drawn),outcome,[1],inactive
COCC1OC(=O)c2coc3c2C1(C)C1=C(C3=O)C2CCC(=O)C2(C)CC1O (stereo not drawn),outcome,[1],inactive
same,outcome,[2],inactive
CO[C@H]1[C@H](O)[C@H](O[C@H]2CC[C@]3(C)C4CC[C@]5(C)[C@H](C6=CC(=O)OC6)CC[C@]5(O)C4CC[C@@H]3C2)O[C@@H](C)[C@@H]1O (stereo partly drawn),outcome,[1],inactive
CCOc1ccccc1-n1c(C(C)N2CCN(C(=O)COc3ccc(Cl)cc3)CC2)nc2ccccc2c1=O (stereo not drawn),outcome,[1],inactive
COC1CC(OC2CCC3(C)C(CCC4C3CCC3(C)C(C5=CC(=O)OC5)C(OC(C)=O)CC43O)C2)OC(C)C1OC1OC(CO)C(O)C(O)C1O (stereo not drawn),outcome,[1],inactive
C=C1[C@@H]2CC[C@@]3(C)[C@H](c4ccoc4)OC(=O)C[C@]13O[C@H]1CC(=O)C(C)(C)[C@H](C(OC(C)=O)C(=O)OC)[C@]12C (stereo partly drawn),outcome,[1],inactive
same,outcome,[2],inactive
CCCCCOc1cc2c(cc1-c1cc(/C=C/C(=O)O)ccc1O)C(C)(C)CCC2(C)C,outcome,[1],inactive
CO[C@@H]1[C@H](O)[C@@H](O[C@@H]2C[C@H]3CC[C@@H]4C(CC[C@]5(C)[C@@H](C6=CC(=O)OC6)CC[C@]45O)[C@@]3(C)[C@H](O)C2)O[C@H](C)[C@@H]1O[C@@H]1O[C@H](CO)[C@@H](O)[C@H](O)[C@H]1O (stereo partly drawn),outcome,[1],inactive
COC1CC(OC2CCC3(C)C(=CCC4C3CCC3(C)C(C(C)OC5OC(COC6OC(CO)C(O)C(O)C6O)C(O)C(O)C5O)CCC43O)C2)OC(C)C1OC1OC(C)C(O)C(OC)C1O (stereo not drawn),"activity, negative = inhibition",[1],2.42% [at 11.6 µM]
CN(C)CCc1c[nH]c2ccc(CN3CCN(C)S3(=O)=O)cc12,outcome,[1],inactive
same,outcome,[2],inactive
CC(=O)OC1CC(O)C2(C)C(CC(OC(C)=O)C3(C)C2CCC2(C)C(c4ccoc4)C(=O)C4OC423)C1(C)C (stereo not drawn),outcome,[1],inactive
CC(C)[C@@H](CN1CC[C@@](C)(c2cccc(O)c2)[C@@H](C)C1)NC(=O)[C@H]1Cc2ccc(O)cc2CN1,outcome,[1],inactive
same,outcome,[2],inactive
C[C@@]12C[C@@H](c3ccoc3)OC(=O)C1CC[C@]1(C)[C@H]2[C@H]2C=C[C@]1(O)C(=O)O2 (stereo partly drawn),outcome,[1],inactive
same,outcome,[2],inactive
CCN1C[C@]2(OC(=O)c3ccccc3NC(C)=O)CC[C@H](OC)[C@@]34[C@@H]2C[C@@H]([C@@H]13)[C@@]1(O)C[C@H](OC)[C@H]2C[C@@H]4[C@]1(O)[C@H]2OC,outcome,[1],inactive
COc1cc(C)[nH]c(=O)c1CNC(=O)c1c(C)n([C@H](C)C2CCOCC2)c2ccccc12,outcome,[1],inactive
COC(=O)C12C(=O)C(C)(O)C(=O)C1(C)C(C)=CC1C34CCC(OC3=O)C(C)(CO)C4CCC12C (stereo not drawn),outcome,[1],inactive
C1=C2CCCN[C@H]2[C@@H]2C[C@H]1[C@H]1CCCCN1C2,outcome,[1],inactive
same,outcome,[2],inactive
COC1C(O)C(OC2CCC3(C=O)C(CCC4C3CCC3(C)C(C5=CC(=O)OC5)CCC43O)C2)OC(C)C1OC1OC(CO)C(O)C(O)C1O (stereo not drawn),outcome,[1],inactive
same,outcome,[2],inactive
Cn1ncnc1COc1nn2c(-c3c(F)cccc3F)nnc2cc1C1CCC1,outcome,[1],inactive
same,outcome,[2],inactive
O=C(O)c1ccnc2cc(C(OCCN3CCCCC3)c3ccccc3Cl)[nH]c12 (stereo not drawn),outcome,[1],inactive
COC(=O)N1CCN(C(=O)Cc2ccc(Cl)c(Cl)c2)[C@@H](CN2CCCC2)C1,outcome,[1],inactive
CC(=O)O[C@H]1C[C@@H](OC(C)=O)C(C)(C)C2C[C@@H](O)[C@]3(C)C(CC[C@@]4(C)[C@H](C5=CC(=O)OC5O)C[C@H]5O[C@]543)[C@]21C (stereo partly drawn),outcome,[1],inactive
C=C[C@H]1[C@H](O[C@@H]2O[C@H](CO)[C@@H](O)[C@H](O)[C@H]2O)OC=C2C(=O)OCC[C@H]21,outcome,[1],inactive
same,outcome,[2],inactive
COC1CC(=O)C23C(=O)NC(CC(C)C)C2C(C)=C(C)C(OO)C3/C=C(\C)CCC(O)C1O (stereo not drawn),outcome,[1],inactive
same,outcome,[2],inactive
C[C@@]1(C(=O)O)CC[C@]2(C)CC[C@]3(C)C4=CC(=O)c5cc(O)c(O)cc5[C@]4(C)CC[C@@]3(C)[C@@H]2C1,outcome,[1],inactive
COC(=O)C1(C)CCC(O)C2(C)c3cc(O)c(C(C)C)cc3C(O)C(OC(C)=O)C12 (stereo not drawn),outcome,[1],inactive
OCCCCC#Cc1cncc(OC[C@@H]2CCN2)c1,outcome,[1],inactive
same,outcome,[2],inactive
CCC(C)(C#N)O[C@@H]1O[C@H](CO)[C@@H](O)[C@H](O)[C@H]1O (stereo partly drawn),outcome,[1],inactive
same,outcome,[2],inactive
C=C[C@H]1CN2CC[C@H]1C[C@@H]2[C@@H](O)c1ccnc2ccccc12,outcome,[1],inactive
same,outcome,[2],inactive
COC1CC(OC2CCC3(C=O)C(CCC4C3CCC3(C)C(C5=CC(=O)OC5)CCC43O)C2)OC(C)C1OC1OC(CO)C(O)C(O)C1O (stereo not drawn),outcome,[1],inactive
COc1cc(CCNCc2ccccc2O)c(OC)cc1C#N,outcome,[1],inactive
same,outcome,[2],inactive
COc1cc2c(cc1OC)[C@@]13CCN4CC5=CCO[C@H]6CC(=O)N2[C@H]1[C@H]6[C@H]5C[C@H]43,outcome,[1],inactive
same,outcome,[2],inactive
CC(C)(O)[C@H]1O[C@H]2CC[C@@]3(C)[C@@](O)(CC[C@H]4Cc5c([nH]c6ccccc56)[C@@]43C)C2=CC1=O,outcome,[1],inactive
same,outcome,[2],inactive
COC(=O)C1(C)CCC(O)C2(C)c3c(O)cc(C(C)C)cc3C(O)C(OC(C)=O)C12 (stereo not drawn),outcome,[1],inactive
same,outcome,[2],inactive
CCCCCCn1c(=O)c(C(=O)Nc2ccc(C(=O)OCCC)cc2)c(O)c2ccccc21,"activity, negative = inhibition",[1],1.06% [at 11.6 µM]
same,redox activity (% of DA3003),[2],-1.37% [at 11.5 µM]
COC1C(O)C(C)OC(OC2C(CO)O[C@@H](O[C@@H]3CC4CCC5C(CC[C@]6(C)[C@@H](C7=CC(=O)OC7)CC[C@]56O)[C@@]4(C)[C@H](O)C3)C(O)C2O)C1O (stereo partly drawn),outcome,[1],inactive
same,outcome,[2],inactive
CN1C(=O)c2ccccc2NC(=O)[C@]12O[C@@H]2c1ccccc1,outcome,[1],inactive
same,outcome,[2],inactive
C/C=C(\C)C(=O)O[C@H]1[C@H](OC(C)=O)[C@]2(CO)[C@H](O)[C@H](O)[C@]3(C)C(=CCC4[C@@]5(C)CC[C@H](O[C@@H]6O[C@H](C(=O)O)[C@@H](O)[C@H](O[C@@H]7OC[C@H](O)[C@H](O[C@@H]8OC[C@H](O)[C@H](O)[C@H]8O)[C@H]7O)[C@H]6O[C@@H]6O[C@H](CO)[C@@H](O)[C@H](O)[C@H]6O)C(C)(C)C5CC[C@]43C)[C@@H]2CC1(C)C (stereo partly drawn),"activity, negative = inhibition",[1],2.49% [at 11.6 µM]
same,redox activity (% of DA3003),[2],9.29% [at 11.5 µM]
CC1=C2C(=O)C3[C@@H](CC=C4C[C@@H](O)CC[C@@]43C)[C@@H]2CC[C@]12O[C@@H]1C[C@H](C)CN[C@H]1[C@H]2C (stereo partly drawn),outcome,[1],inactive
same,outcome,[2],inactive
CC(C)=C1CC[C@]23CO[C@H](C2)[C@@](O)(C(=O)O)CCC13 (stereo partly drawn),outcome,[1],inactive
same,outcome,[2],inactive
C[C@@H]1C(=O)O[C@H]2[C@H](O)[C@@]34[C@@H]5OC(=O)[C@@]3(O[C@@H]3OC(=O)[C@@H](O)[C@@]34[C@H](C(C)(C)C)[C@H]5O)[C@@]12O,outcome,[1],inactive
same,outcome,[2],inactive
CCN1C[C@]2(COC)[C@H](O)C[C@H](OC)[C@]34[C@@H]5C[C@]6(O)[C@H](OC(=O)c7ccccc7)[C@@H]5[C@@](O)([C@H]([C@H](OC)[C@H]23)[C@@H]14)[C@@H](O)[C@@H]6OC,outcome,[1],inactive
same,outcome,[2],inactive
C[C@]12CC[C@@H](O)C[C@H]1CC[C@@H]1[C@@H]2CC[C@]2(C)C(=O)CC[C@@H]12,outcome,[1],inactive
same,outcome,[2],inactive
C[C@H]1C(=O)O[C@H]2[C@H](O)[C@]34C5OC(=O)[C@]3(O[C@@H]3OC(=O)[C@H](O)C34[C@H](C(C)(C)C)[C@H]5O)C12O (stereo partly drawn),outcome,[1],inactive
same,outcome,[2],inactive
C[C@@](O)(COc1ccc(C#N)cc1)C(=O)Nc1ccc(C#N)c(C(F)(F)F)c1,outcome,[1],inactive
same,outcome,[2],inactive
CN1[C@H]2C[C@H](OC(=O)[C@H](CO)c3ccccc3)C[C@@H]1[C@@H](O)C2,outcome,[1],inactive
same,outcome,[2],inactive
CN1CCCC1CCOC(c1cc2nccc(C(=O)O)c2[nH]1)c1ccccc1Cl (stereo not drawn),outcome,[1],inactive
same,outcome,[2],inactive
CC[C@H]1CN2CC[C@H]1C[C@@H]2[C@@H](O)c1ccnc2ccc(OC)cc12,outcome,[1],inactive
same,outcome,[2],inactive
Clc1ccc(OCC2=NCCN2)cc1Cl,outcome,[1],inactive
same,outcome,[2],inactive
OC1(c2ccc(Cl)cc2)c2ccccc2C2=NCCN21 (stereo not drawn),outcome,[1],inactive
same,outcome,[2],inactive
N#C[C@@H](O[C@@H]1O[C@H](CO[C@@H]2O[C@H](CO)[C@@H](O)[C@H](O)[C@H]2O)[C@@H](O)[C@H](O)[C@H]1O)c1ccccc1,outcome,[1],inactive
same,outcome,[2],inactive
C[C@]12CC[C@H]3[C@@H]([C@H](O)CC4=CC(=O)CC[C@@]43C)[C@@H]1CC[C@@H]2O,outcome,[1],inactive
same,outcome,[2],inactive
CCN1C[C@]2(COC(=O)c3ccccc3N3C(=O)C[C@H](C)C3=O)CC[C@H](OC)[C@@]34[C@@H]5C[C@H]6[C@H](OC)[C@@H]5[C@](O)(C[C@@H]6OC)[C@](O)([C@@H](OC)[C@H]23)[C@@H]14,outcome,[1],inactive
same,outcome,[2],inactive
CCc1c(C(=O)C(N)=O)c2c(OCC(=O)OC)cccc2n1Cc1ccccc1,outcome,[1],inactive
same,outcome,[2],inactive
CCC(C)(OC(C)=O)C(=O)O[C@H]1[C@H](OC(C)=O)C[C@@H]2[C@@](C)([C@@H]3C[C@H]4C=CO[C@H]4O3)[C@H](C)C[C@H](OC(C)=O)[C@@]2(COC(C)=O)[C@@]12CO2 (stereo partly drawn),outcome,[1],inactive
same,outcome,[2],inactive
C/C=C(\C)C(=O)OC1C(C)OC(OC2C(C)OC(OC3CCC4(C)C(=CCC5C4CCC4(C)C(C(C)OC6OC(COC7OC(CO)C(O)C(O)C7O)C(O)C(O)C6O)CCC54O)C3)CC2OC)C(O)C1OC (stereo not drawn),"activity, negative = inhibition",[1],0% [at 11.6 µM]
same,redox activity (% of DA3003),[2],-7.77% [at 11.5 µM]
